Bioassay records deposited in PubChem BioAssay by several laboratories.
In the library only some 1.1% were active in any assay of this set; here they are far more common.
Bfl-1 A1 inh: inhibitors of the anti-apoptotic protein A1, read as caspase activation. MEF A1-2A-BIM cells, Caspase-Glo 3/7 luminescence, 3 h; percent of clofoctol response, vehicle zero. caspase activation, % (no concentration beside the values). AID 2462. actives 0.066% (n = 330,000);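 active = over half of replicate activation scores above 10%, or exactly half above 10 with the replicate mean above 10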
HTR5A ag: counter-screen for OPRM1-OPRD1 agonists: human HTR5A agonism. actives 0.61% (n = 340,000). activation, % at 9.3 µM. HTR5A agonist assay, luminescence, cell-based. AID 504692; in the data active = activation mostly above about 9.5%, no sharp cut-off; inactive = mostly below about 7.6%;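 note: 0% = cells with vehicle only and 100% = reference agonist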
HTR5A inv ag: counter-screen for OPRM1-OPRD1 inverse agonists: human HTR5A inverse agonism. HTR5A cell line, luminescence. AID 504634. P47898. actives 0.083% (n = 340,000). inhibition, % at 9.3 µM; in the data active = inhibition mostly above about 23%, no sharp cut-off; inactive = mostly below about 18%;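 note: 0% = cells with DMSO and 100% = no-cell wells with DMSO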
MOR-DOR ag-1: OPRM1-OPRD1 heterodimerization agonism; AID 504326; activation, % at 9.3 µM; actives 0.3% (n = 340,000); P35372+P41143; cells, luminescence;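 note: 0% = vehicle-treated cells and 100% = reference agonist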
Target sequence (P35372 whole entry, looked up): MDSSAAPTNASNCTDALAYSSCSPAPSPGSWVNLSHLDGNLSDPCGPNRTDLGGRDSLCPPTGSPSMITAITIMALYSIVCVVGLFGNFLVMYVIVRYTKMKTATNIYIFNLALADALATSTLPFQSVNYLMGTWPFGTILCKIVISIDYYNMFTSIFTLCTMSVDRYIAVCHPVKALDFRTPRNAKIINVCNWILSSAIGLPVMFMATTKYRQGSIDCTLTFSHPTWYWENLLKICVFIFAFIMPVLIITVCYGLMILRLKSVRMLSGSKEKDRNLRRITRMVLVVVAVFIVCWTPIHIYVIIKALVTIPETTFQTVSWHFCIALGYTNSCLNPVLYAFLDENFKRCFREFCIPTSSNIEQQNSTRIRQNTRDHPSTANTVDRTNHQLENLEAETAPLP
Target sequence (P41143 whole entry, looked up): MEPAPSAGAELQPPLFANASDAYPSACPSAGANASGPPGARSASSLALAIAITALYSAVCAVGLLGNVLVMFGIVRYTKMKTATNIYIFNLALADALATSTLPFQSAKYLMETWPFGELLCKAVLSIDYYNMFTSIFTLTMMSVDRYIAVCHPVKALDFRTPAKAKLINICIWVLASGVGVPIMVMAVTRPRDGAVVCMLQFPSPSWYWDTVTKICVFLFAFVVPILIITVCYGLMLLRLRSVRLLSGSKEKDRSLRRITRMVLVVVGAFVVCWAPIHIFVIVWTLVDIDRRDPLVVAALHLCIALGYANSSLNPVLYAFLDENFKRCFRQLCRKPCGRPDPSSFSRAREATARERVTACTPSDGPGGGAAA
MOR-DOR inv ag-1: inverse agonists of human mu-delta opioid receptor heterodimerization; P35372+P41143; AID 504357; inhibition, % at 9.3 µM; actives 0.21% (n = 340,000); cell-based MOR-DOR heterodimer luminescence, inverse agonism; in the data active = inhibition above about 22%, passing the limit was not always enough;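 note: 0% = cells with DMSO and 100% = wells without cells with DMSO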
MOR-DOR inv ag-2: counter-screen for HTR5A inverse agonists: OPRM1-OPRD1 heterodimerization inverse agonism; 190 tested, under 10 active; U2OS counter-screen cells, complementation luminescence; shares compounds with HTR5A inv ag; inhibition, % at 9.3 µM; call rule not given here;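 note: 0% = cells with DMSO and 100% = wells without cells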
HTR5A inv confrm: HTR5A (human) inverse agonism, confirmation; shares compounds with HTR5A inv ag; HTR5A-expressing cells, luminescence; inhibition, % at 9.3 µM; 190 tested, under 10 active; AID 504916; call rule not given here;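 note: 0% = cells with DMSO and 100% = no cells with DMSO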
MOR-DOR ag-2: opioid heterodimer agonism, HTR5A counter-screen; shares compounds with HTR5A ag; U2OS counter-screen cells, complementation luminescence, 3 h; activation, % at 9.3 µM; actives 13% (n = 800); AID 504913
HTR5A ag confirm: confirmation of human HTR5A agonists; actives 17% (n = 800); shares compounds with HTR5A ag; activation, % at 9.3 µM; HTR5A agonist cell assay, luminescence; in the data active = activation above about 17%;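 note: 0% = cells with vehicle only and 100% = full reference agonist response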
Numbers without * were called inactive; i = inactive; nt = no result given. Cut-off read from the data, not from the text of the source, unless noted: active = activation above about 18%; inactive = the rest.

SMILES	Bfl-1 A1 inh	HTR5A ag	HTR5A inv ag	MOR-DOR ag-1	MOR-DOR inv ag-1	MOR-DOR ag-2	HTR5A ag confirm	others
Cc1ccc(OCC(=O)N(C)CC(=O)Nc2ccc(Cl)c(C(F)(F)F)c2)c([N+](=O)[O-])n1	1	15*	-37	2	-6	-3	-6
Cc1cc(C)c(COc2ccc(/C=N/n3c(C)n[nH]c3=S)cc2)c(C)c1	-1	-10	37*	3	-14	nt	nt	MOR-DOR inv ag-2=-51;HTR5A inv confrm=-7
COC(=O)c1cn(Cc2cc(OC)ccc2OC)cc(F)c1=O	0	1	-2	-3	13	nt	nt
COc1cccc(-c2sc3ccccc3c2-c2ccc(OCCN3CCCC3)cc2)c1	0	16*	-54	10	-53	2	19*
CCOC(=O)CCNC(=O)N1CCCC(Cc2ccccc2)(C(=O)OCC)C1 (centres undefined)	2	-8	24*	-1	4	nt	nt	MOR-DOR inv ag-2=0;HTR5A inv confrm=13
CN1C(=O)/C(=C/c2cc3c(cc2Br)OCO3)NC1=S	0	-9	23*	2	-8	nt	nt	MOR-DOR inv ag-2=i;HTR5A inv confrm=-4
COc1ccc(CN(C(=O)CSc2nnc(-c3c[nH]c4ccccc34)o2)c2ccc(F)cc2)cc1OC	-2	16*	-44	4	-23	27*	1
COc1ccc(C(=O)COC(=O)CCn2nnc(-c3cccc(O)c3OC)n2)cc1	-2	1	6	-1	6	nt	nt
Cc1ccc(NC(=S)N/N=C2\CC(C)(C)Oc3ccc(O)cc32)cc1	1	-7	19	0	-2	nt	nt
Cc1cccn2c(=O)c(C=O)c(Nc3ccccc3)nc12	0	3	-8	-2	14	nt	nt
Nc1ncnc2nc(N3CCN(C(=O)c4ccccc4)CC3)[nH]c12	0	19*	-47	-3	17	0	-1
O=C(Nc1nnc(SCc2ccc(Cl)cc2)s1)C1CCCO1 (centres undefined)	0	21*	-54	-2	9	1	-1
COC(=O)C1=C(C(=O)OC)[C@@H]2N(C)c3ccc(OC)cc3[C@@]23C[C@@H](C(=O)OC)N(C(=O)C2CCC2)C3=N1	0	nt	nt	nt	nt	nt	nt
CCC(C)n1c(SCC(=O)NC2CCCC2)nc2ccccc2c1=O (centres undefined)	0	2	-4	-2	8	nt	nt
Clc1ccc(C(c2nnnn2C2CCCC2)N2CCN(Cc3ccncc3)CC2)cc1 (centres undefined)	0	1	-9	-1	4	nt	nt
O=C(NC(=S)NNC(=O)[C@H]1C[C@@H]1c1ccccc1)c1ccc(F)cc1	0	3	-3	-2	9	nt	nt
CC(C(=O)NC1C=CS(=O)(=O)C1)N1C(=O)/C(=C/c2cccc(Cl)c2)SC1=S (centres undefined)	-1	15*	-17	0	1	38*	2
O=C(CC1CC2CCC1C2)OCC(=O)c1c[nH]c2ccccc12 (centres undefined)	1	15*	22	13	-76	6	3
CCC/C(O)=C1\C(=O)CC(C)(C)CC1=Nc1cccc([N+](=O)[O-])c1	0	3	-9	0	2	nt	nt
O=[N+]([O-])c1ccc(S(=O)(=O)NN=C2CCCCC2)cc1	nt	15*	-55	-1	7	2	4
CN(C(=O)CSc1ncnc2sc3c(c12)CCC3)C1CCS(=O)(=O)C1 (centres undefined)	-1	3	-2	-2	8	nt	nt
O=C(COC(=O)[C@@H]1CCCN1S(=O)(=O)c1ccccc1F)NCc1ccc2c(c1)OCO2	0	17*	-44	-3	12	1	5
Cn1c(NC(=O)Cc2cccs2)cc(=O)n(C)c1=O	nt	19*	-53	-2	11	1	0
Cc1cccc(-n2ncc3c(NCc4ccc5c(c4)OCO5)ncnc32)c1	0	7	-37	5	-25	nt	nt
